Assay results as given in PubChem BioAssay AID1851 (National Center for Advancing Translational Sciences (NCATS), 2009).
Where “and” joins values, the source holds several entries; their conditions need not be identical. Identical values can stand only once. Hit rate of the full screen: of about 16,000 compounds, about 4,000 (25%) were called active. Another 26% or so got no clear call; they are omitted. The list is a sample of the results. Unmarked numbers belong to inactive results. Calls follow the shape of the dose curve; as a rule, active = well fitted curve in the direction sought with a large enough effect; inconclusive = small, poorly fitted or top-dose-only effect, or effect the other way; inactive = no such curve, though single readings can be large or run the other way.
% is scaled to controls: 0 for no effect and ±100 for the full control effect.

These compounds were tested against Cytochrome P450 2C9 (Homo sapiens) (UniProt P11712) (assay: Cytochrome panel assay with activity outcomes). Conditions: recombinant CYP, pro-luciferin dealkylation, luminescence, p450-cyp2c9; series mostly up to 57.1 µM; activity, negative = inhibition: at the top concentration.
Cytochrome P450 2C9 (Homo sapiens), sequence (P11712 whole entry, looked up): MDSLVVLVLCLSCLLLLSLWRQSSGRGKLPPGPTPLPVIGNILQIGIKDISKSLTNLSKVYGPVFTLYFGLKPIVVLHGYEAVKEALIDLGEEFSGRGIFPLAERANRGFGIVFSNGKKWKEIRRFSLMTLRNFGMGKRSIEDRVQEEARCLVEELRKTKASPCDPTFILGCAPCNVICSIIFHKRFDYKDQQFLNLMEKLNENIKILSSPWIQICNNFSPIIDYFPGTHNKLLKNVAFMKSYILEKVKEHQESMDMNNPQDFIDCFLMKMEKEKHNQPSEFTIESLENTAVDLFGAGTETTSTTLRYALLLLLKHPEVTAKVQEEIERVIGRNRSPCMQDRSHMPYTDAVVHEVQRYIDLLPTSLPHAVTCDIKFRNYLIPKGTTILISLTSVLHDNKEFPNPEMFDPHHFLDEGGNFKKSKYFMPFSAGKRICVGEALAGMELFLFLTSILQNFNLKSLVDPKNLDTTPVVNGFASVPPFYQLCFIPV
With `C=C(C)CN(CC#N)CC(=C)C` the “activity, negative = inhibition” value was 11% [at 11.4 µM]. With `COc1cc2nc(N3CCN(C(=O)[C@@H]4CCCO4)CC3)nc(N)c2cc1OC` the activity, negative = inhibition was 8.56% [at 25.6 µM]. In the case of `COc1ccccc1CCn1c(=O)c(-c2ccc(Cl)cc2)nc2cncnc21`, the AC50 is reported as 3.98 µM (active). In the case of `CC1(c2ccccc2)NC(=O)N(CC(=O)NCCC2=CCCCC2)C1=O` (centres undefined), the AC50 is reported as 25.1 µM (active). Compound `CN(Cc1ccco1)c1cc(-c2cccnc2)ncn1` has an activity, negative = inhibition of 2.79% [at 2.29 µM]. With `COc1ccccc1CCn1c(=O)c(-c2cc(F)cc(F)c2)nc2cncnc21` the AC50 was 1.58 µM (active). In the case of `COc1ccc(Oc2ncc3nc(-c4ccc(Cl)cc4)c(=O)n(C)c3n2)cc1`, the “activity, negative = inhibition” value is reported as -9.75%. For `Cc1ccccc1NC(=O)OCc1cn(-c2ccc(Cl)cc2)nn1`, the “activity, negative = inhibition” value was -27.3%. With `O=c1c2ccccc2nc2n1CC/C2=C\c1ccccc1[N+](=O)[O-]` the AC50 was 5.01 µM (active). Work on `O=C(O)/C(Cc1ccc([N+](=O)[O-])cc1)=N/O` yielded an activity, negative = inhibition of -14.2% [at 11.4 µM]. `CO[C@H]1COC(=O)[C@H]2CCCN2C(=O)[C@@H](C)COC(=O)C/C=C\[C@@H]1C` was tested, and the activity, negative = inhibition was 7.11% [at 11.4 µM]. In the case of `O=C(CN1CCc2ccccc21)NC(=O)NCc1ccco1`, the AC50 is reported as 15.8 µM (active). With `Cc1ccc(C)c(OCCCC(C)(C)C(=O)O)c1` the AC50 was 6.31 µM (active). In the case of `O=c1[nH]ncn2cccc12`, the “activity, negative = inhibition” value is reported as -3.24%. For `CO/N=C\c1ccc(C(=O)N2[C@H](c3ccc(C)cc3)[C@@H](C)CC[C@H]2C(=O)OC)cc1`, the AC50 was 2.51 µM (active). `CC(=O)OCC(=O)[C@@]1(OC(C)=O)[C@H](C)C[C@H]2[C@@H]3C[C@H](F)C4=CC(=O)C=C[C@@]4(C)[C@]3(F)[C@H](O)C[C@@]21C` was tested, and the activity, negative = inhibition was -50.1% [at 25.6 µM]. `CN1CCN(C(=O)c2ccc(-n3cccc3)cc2)CC1` was tested, and the “activity, negative = inhibition” value was 9.87%. With `CN(C)Cc1ccccc1-c1cc(N(C)Cc2ccco2)ncn1` the activity, negative = inhibition was -3.1% [at 2.29 µM]. For `COc1ccc(-c2cc(C(F)(F)F)n3nc(C(=O)N4CCCCC4)cc3n2)cc1`, the AC50 was 25.1 µM (active). `COc1cccc([C@H]2Oc3ccc(OC)cc3/C(=N\OC[C@@H](O)[C@@H]3O[C@@H]4OC(C)(C)O[C@@H]4[C@H]3O)[C@@H]2O)c1` was tested, and the activity, negative = inhibition was -20.5% [at 11.4 µM]. In the case of `COC(=O)[C@@H]1CC[C@H](C)[C@@H](c2ccc(C)cc2)N1C(=O)c1ccc(/C=N\OC[C@@H](O)[C@H]2O[C@H]3OC(C)(C)O[C@H]3[C@@H]2O)cc1`, the AC50 is reported as 2.51 µM (active). Work on `CN(CC(=O)O)Cc1c(O)c(Cl)cc(Cl)c1Cl` yielded an activity, negative = inhibition of 13.6% [at 11.4 µM]. In the case of `CC(=O)OC[C@@H]1O[C@@H](O/N=C2/C[C@@H](O)[C@@H](O)[C@@H]3[C@@H]4C(=O)N(C(C)(C)C)C(=O)[C@H]4CC[C@H]23)[C@H](OC(C)=O)[C@H](OC(C)=O)[C@@H]1OC(C)=O`, the “activity, negative = inhibition” value is reported as 2.66% [at 11.4 µM]. `CO[C@@H](NC(N)=O)C(=O)O` showed an activity, negative = inhibition of 25.8% [at 11.4 µM]. `COC(=O)C/C=C\[C@@H](C)[C@@H](/C=N\O[C@@H](C)c1cn([C@H](CO)Cc2ccccc2)nn1)OC` was tested, and the activity, negative = inhibition was -11.4% [at 11.4 µM] and -9% [at 11.4 µM]. For `CC(C)c1cc(C(F)(F)F)nc(NNc2nc(C(C)C)cc(C(F)(F)F)n2)n1`, the activity, negative = inhibition was -27.5% [at 11.4 µM]. With `N#CCCn1c(=O)c(CCc2ccccc2)nc2cnc(Oc3cccc(Cl)c3)nc21` the AC50 was 3.16 µM (active). For `Cc1ccccc1-c1cncnc1N(C)Cc1ccco1`, the activity, negative = inhibition was -10.8% [at 2.29 µM]. `Nc1ncnc2c1ncn2CCCCC(=O)O` was tested, and the activity, negative = inhibition was 9.41% [at 11.4 µM]. For `CC(C)(C)COS(=O)OCC(C)(C)C`, the activity, negative = inhibition was -7.38% [at 11.4 µM]. With `Cn1c(=O)c(-c2ccccc2)nc2cncnc21` the “activity, negative = inhibition” value was 5.36%. With `Cc1nn(Cc2ccc([N+](=O)[O-])cc2)c(=O)n1-c1cccc(F)c1` the “activity, negative = inhibition” value was -24.2%. In the case of `Cc1ccc(S(=O)(=O)N[C@H](C(=O)Oc2ccc3c(C(F)(F)F)cc(=O)oc3c2)c2ccccc2)cc1`, the AC50 is reported as 10 µM (active). `CC(C)(N=NC(C)(C)C(=N)N)C(=N)N` showed an activity, negative = inhibition of 0.959% [at 11.4 µM]. For `O=C(CCN1C(=O)S/C(=C\c2ccccc2)C1=O)Nc1ccc(S(=O)(=O)Nc2nccs2)cc1`, the AC50 was 1.58 µM (active). With `CSc1nsc(SC)c1NC(=O)OCc1ccccc1` the AC50 was 10 µM (active). In the case of `COc1ccc(Cc2ccccc2C(=O)O)c2ccccc12`, the AC50 is reported as 3.98 µM (active). Work on `Cc1c(C)c2c(c(C)c1O)CC[C@@](C)(C(=O)O)O2` yielded an activity, negative = inhibition of 1.61% [at 25.6 µM]. In the case of `O=C(c1nn(Cc2ccccc2)c(=O)c2ccccc12)N1CCN(C/C=C/c2ccccc2)CC1`, the AC50 is reported as 3.98 µM (active). `CC(=O)NCCNc1ncncc1-c1ccc(N(C)C)cc1` was tested, and the activity, negative = inhibition was -1.01% [at 2.29 µM]. In the case of `CCOc1cc(/C=C2/SC(=O)N(CC(=O)N3CCc4ccccc4C3)C2=O)ccc1OCC(=O)O`, the AC50 is reported as 12.6 µM (active). For `Cc1cccc(CNc2ncncc2-c2cccc(C#N)c2)c1`, the activity, negative = inhibition was -7.76% [at 2.29 µM]. For `CN1C[C@H](c2ccccc2)C(O)([C@]2(c3ccccc3)CN(C)C[C@@H](c3ccccc3)C2=O)[C@H](c2ccccc2)C1` (some centres undefined), the activity, negative = inhibition was 5.9% [at 11.4 µM]. `CC[N+](CC)(CC)CC` was tested, and the “activity, negative = inhibition” value was -7.63%. Compound `Cc1noc(C)c1-c1cncnc1NC1CC1` has an activity, negative = inhibition of 4.67% [at 2.29 µM]. With `O[C@@H](c1cc([C@@]23C[C@H]4CC[C@@H]2C[C@H](C4)C3)nc2c(Cl)cc(Cl)cc12)[C@@H]1CCCCN1` the activity, negative = inhibition was -4.65% [at 11.4 µM]. `COc1ccc(/C(O)=C2\C(=O)C(=O)N(c3cc(C)on3)C2c2ccc(OC)c(OC)c2)cc1OC` (centres undefined) was tested, and the “activity, negative = inhibition” value was -2.14%. With `O=C(O)[C@@H]1[C@@H](C(=O)O)[C@]23C[C@@]2(C(=O)O)[C@]2(C(=O)O)CCC3=C3CCCC312` the activity, negative = inhibition was 14% [at 11.4 µM]. In the case of `O=C1C(C2=NC(C(=O)O)C3C(=O)N(c4ccc(Cl)cc4)C(=O)C23)=C(O)c2ccccc21` (centres undefined), the “activity, negative = inhibition” value is reported as -11.2%. `Cc1cccnc1NC(=O)C12CCC(C)(C(=O)O1)C2(C)C` (centres undefined) was tested, and the “activity, negative = inhibition” value was 1.81%. Compound `COc1ccc2c(c1)N(C[C@@H](C)CN(C)C)c1ccccc1S2` has an activity, negative = inhibition of 0.217% [at 25.6 µM]. For `COC(=O)[C@@]1(Cc2ccc(F)cc2)[C@H]2c3cc(C(=O)N4CCCC4)n(Cc4c(CO)[nH]cc(C)c4=O)c3C[C@H]2CN1C(=O)c1ccccc1`, the AC50 was 10 µM (active). In the case of `Cc1ccc(-c2noc(CN3CCN(C(c4ccccc4)c4ccccc4)CC3)n2)cc1`, the AC50 is reported as 5.01 µM (active). With `CCNc1nc(Sc2ccc(C)cc2)cc(C(F)(F)F)n1` the AC50 was 25.1 µM (active). Work on `COc1ccccc1-c1nc(NCCNC(C)=O)c2ccccc2n1` yielded an activity, negative = inhibition of 3.78% [at 2.29 µM]. For `Cc1nc2c(c(-c3ccccc3)c1C#N)C(=O)c1ccccc1-2`, the AC50 was 0.447 µM (active). With `COc1ccccc1CN1CCC2(CCNCC2)CC1` the “activity, negative = inhibition” value was -8.3%. `O=C(Nc1ccccc1N1CCN(C(=O)c2ccccc2)CC1)c1cc(Br)ccc1Cl` was tested, and the AC50 was 2.51 µM (active). In the case of `COc1ccc(NC(=O)COc2ccc(CNCCCN3CCOCC3)cc2OC)cc1`, the “activity, negative = inhibition” value is reported as -29.9%. For `CCOC(=O)C1=C(CSc2nc3ccccc3s2)NC(=O)NC1c1cc(C)ccc1C` (centres undefined), the AC50 was 3.55 µM (active). With `CO[C@@H]1COC(=O)[C@H]2CCCN2C(=O)[C@@H](C)COC(=O)C/C=C\[C@H]1C` the activity, negative = inhibition was 14.2% [at 11.4 µM]. `COC(=O)[C@@H]1CC[C@H](C)[C@@H](c2ccc(C)cc2)N1C(=O)c1ccc(/C=N\O[C@@H](C)c2cn([C@H](CO)Cc3ccccc3)nn2)cc1` was tested, and the AC50 was 3.16 µM (active) and 2.51 µM (active). For `CCCN(CCC)C(=S)NC(=O)c1ccc(Cl)cc1Cl`, the AC50 was 3.55 µM (active). With `CSc1nc(Sc2cccc(Cl)c2)c2ccccc2n1` the AC50 was 0.251 µM (active). With `COc1ccc(CC(=O)NC(=S)Nc2ccc(S(=O)(=O)NC(C)(C)C)cc2)cc1` the AC50 was 8.91 µM (active). For `CC1(CCC(=O)OC2CCCCC2)OCCO1`, the “activity, negative = inhibition” value was -10.2% [at 11.4 µM]. For `CC(=O)N1CCC2(CCCN(c3ncccn3)C2)CC1`, the “activity, negative = inhibition” value was -3.08%. In the case of `Cc1nc2ncnn2c(C)c1CCC(=O)N1CCN(C(=O)c2ccco2)CC1`, the “activity, negative = inhibition” value is reported as -6.62%. In the case of `COCC(=O)N1CCC2(CCCN(C(=O)Nc3ccc(OC)cc3)C2)CC1`, the “activity, negative = inhibition” value is reported as 7.89%.
